A short description of experiment [1]: qHTS assay to identify small molecule agonists of the sonic hedgehog signaling (Shh) pathway (AID 1259368; calls by dose curve; further: series mostly up to about 92 µM; nearly all actives have a fitted effect of over 15% in size). The method, boiled down:
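NIH/3T3-derived 3T3Gli1-Luc cells carrying a stably integrated Gli1 response element–firefly luciferase reporter were plated, left 4 hr at 37 C, then given compounds in DMSO for 24 hr. Luminescence was read 30 min after adding luciferase reagent.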

In experiment [2] the target is Estrogen receptor beta (Homo sapiens) (UniProt Q92731). The experiment in a line: qHTS assay to identify small molecule agonists of the estrogen receptor beta (ER-beta) signaling pathway (AID 1259377; active means well fitted activation curve with a large enough effect in the signal ratio in the repeat runs, not every such curve was filed as active; the % refers to the signal ratio). In outline: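 Beta-lactamase reporter readout: fluorescence of LiveBLAzer B/G FRET substrate after 2 h at room temperature, following 16 h compound treatment of ER-beta-UAS-bla HEK293T cells at 37C in 2% charcoal-stripped FBS medium.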

Experiment [3] shares this target. The experiment in a line: qHTS assay to identify small molecule antagonists of the estrogen receptor beta (ER-beta) signaling pathway (AID 1259378; active means well fitted inhibition curve with a large enough effect in the signal ratio in the repeat runs, not every such curve was filed as active; the % refers to the signal ratio). In outline:
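ER-beta-UAS-bla HEK293T (GripTite) cells in 2% charcoal-stripped FBS medium were preincubated 6 hr at 37C, dosed with compound, then stimulated with 1 nM E2 (final) for 16 hr; beta-lactamase reporter read by B/G FRET fluorescence after 2 hr substrate loading.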

Experiment [4] in a line: qHTS assay to identify small molecule agonists of the androgen receptor (AR) signaling pathway in the presence of an antagonist - cell viability counter screen (AID 1259379). Further: nearly all actives have a fitted effect of over 25% in size. Further: potency means the concentration at half of the fitted maximal effect. In outline:
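MDA-kb2 human breast carcinoma cells (stable MMTV-luciferase, AR/GR responsive) were seeded 3,000 cells/well, pre-incubated 5 hr at 37C without CO2, then given 3.0uM nilutamide and compounds at 15 concentrations for 16 hr. Viability was read by CellTiter-Fluor fluorescence.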

Experiment [5] can be described thus: qHTS assay to identify small molecule agonists of the estrogen receptor beta (ER-beta) signaling pathway - cell viability counter screen (AID 1259380). Further: nearly all actives have a fitted effect of over 30% in size. Further: potency means the concentration at half of the fitted maximal effect. The method, boiled down:
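ER-beta-UAS-bla HEK293T cells in medium with 2% charcoal-stripped FBS were preincubated 6 hr at 37C, dosed with compound in DMSO for 16 hr, then after the bla read, CellTiter-Glo was added for 30 min at room temperature; luminescence recorded.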

For experiment [6], the target named is Androgen receptor (Homo sapiens) (UniProt P10275). Description: qHTS assay to identify small molecule agonists of the androgen receptor (AR) signaling pathway in the presence of an antagonist (AID 1259381; calls by dose curve; further: nearly all actives have a fitted effect of over 15% in size). In outline: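 MDA-kb2 human breast carcinoma cells carrying an MMTV-luciferase reporter (AR- and GR-responsive) were treated with compounds at 15 concentrations plus 3.0uM final nilutamide for 16hr at 37C without CO2; luminescence was read after ONE-Glo addition.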

Experiment [7] is described as follows: qHTS assay to identify small molecule antagonists of the estrogen receptor beta (ER-beta) signaling pathway - cell viability counter screen (AID 1259382). Further: series mostly up to about 92 µM; nearly all actives have a fitted effect of over 55% in size. The method, boiled down: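 ER-beta-UAS-bla HEK293T cells (2,000/well, 2% charcoal-stripped FBS) were pre-incubated 6 hr at 37C, then given compound plus 1nM final 17-beta-estradiol for 16 hr. Viability was read in the same wells by CellTiter-Glo luminescence after 30 min at room temperature.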

Experiment [8] addresses Estrogen receptor (Homo sapiens) (UniProt P03372). Description: qHTS assay to identify small molecule agonists of the estrogen receptor alpha (ER-alpha) signaling pathway in the presence of an antagonist (AID 1259383; calls by dose curve; further: top concentration of the series differs between compounds; nearly all actives have a fitted effect of over 15% in size). In outline:
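VM7Luc4E2 cells (endogenous full-length ER-alpha, 4×ERE-luciferase) were precultured 5 days in phenol red-free medium with 10% charcoal-stripped FBS, given 10.0nM ICI-182,780 (final), then treated with compounds at 15 concentrations for 22hr at 37C; luminescence read with ONE-Glo.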

Experiment [9] in a line: qHTS assay to identify small molecule agonists or antagonists of the thyroid stimulating hormone receptor (TSHR) signaling pathway - wild type cell line counter screen (AID 1259384; calls by dose curve). In outline: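 Wild-type HEK293 cells were plated 18 h at 37 C/5% CO2, pin-dosed with compound plus Ro20-1724 medium, held 30 min at room temperature, then given cAMP-d2 and anti-cAMP-cryptate; fluorescence was read after 1 h. Fifteen concentrations, triplicate.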

Experiment [10] concerns the target Thyrotropin receptor (Homo sapiens) (UniProt P16473). The experiment in a line: qHTS assay to identify small molecule antagonists of the thyroid stimulating hormone receptor (TSHR) signaling pathway (AID 1259385; calls by dose curve; further: nearly all actives have a fitted effect of over 20% in size). In outline:
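TSHR-HEK293 cells were plated and held 18 h at 37C/5% CO2, then given compound plus Ro20-1724 and stimulated with TSH at 1.5 ng/mL final. After 30 min at room temperature, cAMP was detected with cAMP-d2/anti-cAMP-cryptate (1 h) by fluorescence.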

Experiment [11] in a line: qHTS assay to identify small molecule agonists of the estrogen receptor alpha (ER-alpha) signaling pathway in the presence of an antagonist - cell viability counter screen (AID 1259386).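 Further: cells exposed to compounds for 22 h at 37 °C before the viability read; nearly all actives have a fitted effect of over 30% in size.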 Further: potency means the concentration at half of the fitted maximal effect. The method, boiled down:
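VM7Luc4E2 cells (endogenous full-length ER-alpha, 4×ERE-luciferase) were held 5 days in phenol red-free medium with 10% charcoal-stripped FBS, plated, then given 10.0nM ICI-182,780 and compounds at 15 concentrations for 22hr at 37C; viability read by CellTiter-Fluor fluorescence.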

For experiment [12], the target named is Progesterone receptor (Homo sapiens) (UniProt P06401). Description: qHTS assay to identify small molecule agonists of the progesterone receptor (PR) signaling pathway (AID 1346784; calls by dose curve; further: nearly all actives have a fitted effect of over 30% in size). In outline: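 HEK 293T PR-UAS-bla reporter cells, 2% charcoal-stripped FBS; 6 hr settle at 37C/5% CO2, compound (DMSO) 16 hr, LiveBLAzer B/G FRET substrate 2 hr RT, fluorescence intensity read.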

For experiment [13] the target is unchanged. The experiment in a line: qHTS assay to identify small molecule antagonists of the progesterone receptor (PR) signaling pathway (AID 1346795; active means well fitted inhibition curve with a large enough effect in the signal ratio in the repeat runs, not every such curve was filed as active; the % refers to the signal ratio). In outline:
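Beta-lactamase reporter, HEK293T PR-UAS-bla line; 2% charcoal-stripped FBS; 6 hr pre-incubation, 37C/5% CO2. Compound + R5020 1 nM final, 16 hr. LiveBLAzer B/G FRET substrate, 2 hr RT; fluorescence intensity read.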

Experiment [14] can be described thus: qHTS assay to identify small molecule antagonists of the progesterone receptor (PR) signaling pathway - cell viability counter screen (AID 1346798). Further: nearly all actives have a fitted effect of over 50% in size. Further: potency means the concentration at half of the fitted maximal effect. In outline: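 Luminescence readout (CellTiter-Glo, 30 min, RT) of viability in PR-UAS-bla HEK293T cells exposed to compound and R5020 agonist for 16 hr at 37C, 5% CO2; run in the same wells as the beta-lactamase reporter read.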

Experiment [15] can be described thus: qHTS assay to identify small molecule agonists of the progesterone receptor (PR) signaling pathway - cell viability counter screen (AID 1346799; calls by dose curve; further: nearly all actives have a fitted effect of over 45% in size; further: potency means the concentration at half of the fitted maximal effect). In outline:
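HEK293T PR-UAS-bla, 3,000 cells/well, 2% charcoal-stripped FBS; 6 h settle, compound 16 h at 37C/5% CO2; LiveBLAzer 2 h RT, then CellTiter-Glo 30 min RT, luminescence read.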

A short description of experiment [16]: qHTS assay to identify small molecule antagonists of the TGF-beta/Smad signaling pathway - cell viability counter screen (AID 1346824). Further: nearly all actives have a fitted effect of over 50% in size. In outline: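 SBE-bla HEK 293T cells were plated overnight at 37 C, then given compounds in DMSO plus TGF-beta1 (added as 0.25 ng/mL solution) for 5 hr. After the bla read, CellTiter-Glo was added to the same wells and luminescence read after 30 min at room temperature.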

Experiment [17] in a line: qHTS assay to identify small molecule agonists of the TGF-beta/Smad signaling pathway - cell viability counter screen (AID 1346829). Further: top concentration of the series differs between compounds; nearly all actives have a fitted effect of over 45% in size. The method, boiled down:
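Luminescence from CellTiter-Glo, read after a 30 min room-temperature incubation, gives cell viability of SBE-bla HEK 293T cells treated 5 hr with compounds at 37 C.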

Experiment [18] is described as follows: qHTS assay to identify small molecule agonists of the TGF-beta/Smad signaling pathway (AID 1346859; active means well fitted activation curve with a large enough effect in the signal ratio in the repeat runs, not every such curve was filed as active; the % refers to the signal ratio; further: series mostly up to about 77 µM). The method, boiled down: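 Read-out: fluorescence at 460 and 530 nm (405 nm excitation) after a 2 hr room-temperature incubation with beta-lactamase FRET substrate. SBE-bla HEK 293T cells had been treated with test compounds for 5 hr at 37 C.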
Experiment [19] has as its target Thyrotropin-releasing hormone receptor (Homo sapiens) (UniProt P34981). Description: qHTS assay to identify small molecule antagonists of the thyrotropin-releasing hormone receptor (TRHR) signaling pathway (AID 1346877; active means well fitted inhibition curve with a large enough effect in the repeat runs, not every such curve was filed as active; further: series mostly up to about 51 µM). The method, boiled down:
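TRHR-expressing HEK293 cells were seeded, cultured 18 h at 37 °C, then loaded with calcium dye for 2 h. Compounds were pre-incubated 5 min at room temperature before 1 nM TRH (final) was added, and kinetic fluorescence was recorded for 3 min.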

A short description of experiment [20]: qHTS assay to identify small molecule antagonists of the sonic hedgehog signaling (Shh) pathway (AID 1259369; calls by dose curve; further: nearly all actives have a fitted effect of over 45% in size). The method, boiled down:
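NIH/3T3-derived 3T3Gli1-Luc cells with stably integrated Gli1-Luc reporter were preincubated 4hr at 37 C, then given compounds in DMSO plus Shh conditioned medium and incubated 24hr. Firefly luciferase luminescence read after 30min reagent at room temperature.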

Results filed as inconclusive are left out. Calls of active or inactive are those of the source. Unless noted, the call rests on the fitted dose curve; in most records, active means well fitted curve in the direction sought with a large enough effect in the repeat runs; inconclusive means weak or mixed curves; inactive means no such curve, though single readings can be large; an effect the other way counts as inactive or inconclusive.

Chain of Estrogen receptor beta (Homo sapiens) (Q92731 whole entry, looked up): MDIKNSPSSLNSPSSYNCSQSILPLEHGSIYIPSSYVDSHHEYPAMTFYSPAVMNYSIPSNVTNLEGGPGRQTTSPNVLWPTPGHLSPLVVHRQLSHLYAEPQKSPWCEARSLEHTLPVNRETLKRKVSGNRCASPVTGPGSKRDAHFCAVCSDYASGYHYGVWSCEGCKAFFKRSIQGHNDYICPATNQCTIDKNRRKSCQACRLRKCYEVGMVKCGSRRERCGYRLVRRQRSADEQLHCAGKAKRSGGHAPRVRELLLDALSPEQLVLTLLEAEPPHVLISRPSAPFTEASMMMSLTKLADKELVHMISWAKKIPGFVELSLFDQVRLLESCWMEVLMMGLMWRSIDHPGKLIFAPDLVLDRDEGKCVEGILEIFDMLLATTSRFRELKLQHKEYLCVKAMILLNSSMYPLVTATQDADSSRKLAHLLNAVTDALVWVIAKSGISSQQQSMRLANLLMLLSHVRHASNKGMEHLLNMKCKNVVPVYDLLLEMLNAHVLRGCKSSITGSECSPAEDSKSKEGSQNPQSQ
Chain of Progesterone receptor (Homo sapiens) (P06401 whole entry, looked up): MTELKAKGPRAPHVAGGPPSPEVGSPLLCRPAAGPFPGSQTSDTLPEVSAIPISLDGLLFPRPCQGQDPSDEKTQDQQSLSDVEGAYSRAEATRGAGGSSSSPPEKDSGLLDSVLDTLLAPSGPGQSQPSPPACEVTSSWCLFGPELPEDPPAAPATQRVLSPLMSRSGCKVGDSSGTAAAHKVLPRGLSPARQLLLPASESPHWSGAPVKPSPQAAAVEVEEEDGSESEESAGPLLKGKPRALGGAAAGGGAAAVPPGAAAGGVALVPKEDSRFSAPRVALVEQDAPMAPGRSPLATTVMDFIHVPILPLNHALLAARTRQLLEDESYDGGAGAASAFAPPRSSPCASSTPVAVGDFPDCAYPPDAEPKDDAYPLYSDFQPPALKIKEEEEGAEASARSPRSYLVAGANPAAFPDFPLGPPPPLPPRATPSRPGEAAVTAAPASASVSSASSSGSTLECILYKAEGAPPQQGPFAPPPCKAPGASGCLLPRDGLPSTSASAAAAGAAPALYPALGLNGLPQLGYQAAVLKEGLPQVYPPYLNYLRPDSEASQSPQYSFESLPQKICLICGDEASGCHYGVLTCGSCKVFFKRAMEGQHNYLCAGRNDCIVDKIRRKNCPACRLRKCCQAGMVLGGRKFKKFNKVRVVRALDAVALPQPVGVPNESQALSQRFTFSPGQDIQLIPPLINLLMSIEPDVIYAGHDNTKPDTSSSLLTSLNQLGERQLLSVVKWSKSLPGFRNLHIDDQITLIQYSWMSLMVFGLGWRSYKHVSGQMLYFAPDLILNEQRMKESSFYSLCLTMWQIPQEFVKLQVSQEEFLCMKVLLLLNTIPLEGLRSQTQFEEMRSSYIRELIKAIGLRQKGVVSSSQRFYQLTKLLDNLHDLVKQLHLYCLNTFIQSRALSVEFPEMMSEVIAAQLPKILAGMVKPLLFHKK
Chain of Thyrotropin receptor (Homo sapiens) (P16473 whole entry, looked up): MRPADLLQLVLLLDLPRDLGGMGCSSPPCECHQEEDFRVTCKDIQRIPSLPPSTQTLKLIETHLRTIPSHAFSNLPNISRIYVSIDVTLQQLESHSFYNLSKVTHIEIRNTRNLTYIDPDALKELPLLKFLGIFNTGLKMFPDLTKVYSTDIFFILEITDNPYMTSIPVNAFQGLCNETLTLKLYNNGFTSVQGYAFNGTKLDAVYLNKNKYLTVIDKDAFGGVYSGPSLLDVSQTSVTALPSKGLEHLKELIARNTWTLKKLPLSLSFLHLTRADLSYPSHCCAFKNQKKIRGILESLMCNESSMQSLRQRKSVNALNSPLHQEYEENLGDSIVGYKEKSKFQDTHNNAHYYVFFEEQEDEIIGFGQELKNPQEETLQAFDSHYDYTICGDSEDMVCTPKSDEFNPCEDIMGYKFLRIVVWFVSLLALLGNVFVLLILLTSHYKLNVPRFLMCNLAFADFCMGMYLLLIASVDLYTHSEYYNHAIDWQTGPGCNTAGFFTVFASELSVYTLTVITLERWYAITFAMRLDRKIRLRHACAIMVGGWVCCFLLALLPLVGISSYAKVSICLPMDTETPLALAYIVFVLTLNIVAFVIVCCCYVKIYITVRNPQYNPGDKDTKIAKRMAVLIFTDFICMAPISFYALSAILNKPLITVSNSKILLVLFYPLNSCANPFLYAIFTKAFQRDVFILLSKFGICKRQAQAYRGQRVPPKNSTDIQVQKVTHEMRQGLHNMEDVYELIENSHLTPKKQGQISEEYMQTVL
Chain of Estrogen receptor (Homo sapiens) (P03372 whole entry, looked up): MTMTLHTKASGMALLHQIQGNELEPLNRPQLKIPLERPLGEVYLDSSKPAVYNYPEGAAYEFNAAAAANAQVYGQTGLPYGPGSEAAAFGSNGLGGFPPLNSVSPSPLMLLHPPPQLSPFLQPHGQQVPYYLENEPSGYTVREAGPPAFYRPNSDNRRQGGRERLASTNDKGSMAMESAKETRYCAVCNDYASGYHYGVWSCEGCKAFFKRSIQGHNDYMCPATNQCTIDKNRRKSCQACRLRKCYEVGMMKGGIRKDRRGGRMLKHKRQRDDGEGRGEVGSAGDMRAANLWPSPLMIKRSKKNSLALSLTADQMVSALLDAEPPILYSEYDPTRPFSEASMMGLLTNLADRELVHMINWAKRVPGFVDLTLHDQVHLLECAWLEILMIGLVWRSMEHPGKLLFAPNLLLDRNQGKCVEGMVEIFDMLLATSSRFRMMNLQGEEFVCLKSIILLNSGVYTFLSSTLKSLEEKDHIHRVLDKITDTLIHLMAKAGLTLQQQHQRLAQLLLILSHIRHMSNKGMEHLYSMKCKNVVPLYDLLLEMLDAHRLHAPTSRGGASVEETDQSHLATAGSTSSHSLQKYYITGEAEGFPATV
Chain of Thyrotropin-releasing hormone receptor (Homo sapiens) (P34981 whole entry, looked up): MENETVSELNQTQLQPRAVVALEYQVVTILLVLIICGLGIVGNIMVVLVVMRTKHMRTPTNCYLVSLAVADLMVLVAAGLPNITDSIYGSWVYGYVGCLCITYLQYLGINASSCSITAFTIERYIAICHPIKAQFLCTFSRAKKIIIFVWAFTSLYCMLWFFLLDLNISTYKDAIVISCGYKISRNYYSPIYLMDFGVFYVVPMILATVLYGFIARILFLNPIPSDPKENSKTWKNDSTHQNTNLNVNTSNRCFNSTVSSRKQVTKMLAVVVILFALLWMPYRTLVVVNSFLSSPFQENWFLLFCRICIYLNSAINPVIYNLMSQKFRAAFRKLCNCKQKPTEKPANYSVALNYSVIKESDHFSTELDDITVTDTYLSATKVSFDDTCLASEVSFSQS
Chain of Androgen receptor (Homo sapiens) (P10275 whole entry, looked up): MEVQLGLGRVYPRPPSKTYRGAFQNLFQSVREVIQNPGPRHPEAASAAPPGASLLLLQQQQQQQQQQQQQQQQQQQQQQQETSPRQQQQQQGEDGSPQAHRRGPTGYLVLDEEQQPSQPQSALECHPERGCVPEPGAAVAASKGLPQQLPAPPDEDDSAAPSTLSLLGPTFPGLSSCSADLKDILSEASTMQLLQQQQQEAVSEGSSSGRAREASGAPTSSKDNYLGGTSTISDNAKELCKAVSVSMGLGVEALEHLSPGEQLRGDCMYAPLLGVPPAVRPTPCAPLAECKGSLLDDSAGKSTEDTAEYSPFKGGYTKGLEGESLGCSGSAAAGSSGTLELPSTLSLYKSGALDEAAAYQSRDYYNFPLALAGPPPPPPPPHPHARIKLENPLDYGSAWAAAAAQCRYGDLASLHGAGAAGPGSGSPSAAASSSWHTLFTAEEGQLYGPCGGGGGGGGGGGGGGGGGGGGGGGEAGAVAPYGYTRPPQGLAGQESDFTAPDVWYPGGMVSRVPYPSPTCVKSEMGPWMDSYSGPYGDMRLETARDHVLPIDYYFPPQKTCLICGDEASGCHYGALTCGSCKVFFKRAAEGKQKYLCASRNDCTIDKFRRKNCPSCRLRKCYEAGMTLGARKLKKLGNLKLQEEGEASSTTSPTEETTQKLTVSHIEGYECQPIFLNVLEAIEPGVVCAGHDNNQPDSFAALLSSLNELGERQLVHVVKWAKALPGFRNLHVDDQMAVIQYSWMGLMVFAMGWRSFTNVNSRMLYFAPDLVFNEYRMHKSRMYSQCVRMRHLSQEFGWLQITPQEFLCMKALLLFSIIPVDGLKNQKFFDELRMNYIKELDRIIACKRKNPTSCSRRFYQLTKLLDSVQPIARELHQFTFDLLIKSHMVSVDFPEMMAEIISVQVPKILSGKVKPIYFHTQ

With `Nc1c(Cl)cc(Cl)cc1[N+](=O)[O-]`, the Potency entry in experiment [1], in experiment [2], in experiment [3], in experiment [4], in experiment [5] and in experiment [6] was “inactive” in each case. Besides, the Potency entry in experiment [7], in experiment [8], in [9], in experiment [10], in [11] and in [12] was “inactive” in each case. Moreover, the Potency result in [13], in experiment [14], in experiment [15], in [17] and in experiment [18] was “inactive” throughout. The molecule was called inactive in experiment [16] and in experiment [19].

On to `O=C(O)c1cccc(Oc2ccccc2)c1`, for which the Potency result in [1], in experiment [20], in experiment [5], in experiment [8], in experiment [9] and in experiment [10] was “inactive” each time. The Potency result in experiment [11], in [12], in experiment [13], in experiment [14], in [15] and in experiment [17] was “inactive” in each case. Besides, the outcome in experiment [16] and in experiment [19] was inactive.

Take `CCN(CC)c1ccc(C(=C2C=CC(=[N+](CC)CC)C=C2)c2ccc(S(=O)(=O)O)cc2S(=O)(=O)[O-])cc1`: the Potency result in experiment [1], in [2], in experiment [3], in experiment [6], in experiment [12] and in experiment [13] was “inactive” throughout. The Potency result in experiment [18] is “inactive”. Further, the Potency is 27.3 µM (active) in [4]; 27.3 µM (active) in [5]; 17.2 µM (active) in experiment [11]; 30.6 µM (active) in experiment [14]; 24.3 µM (active) in experiment [15]. Moreover, the outcome in experiment [19] was inactive.

Take `CC(=O)OCC1=C(C(=O)O)N2C(=O)[C@@H](NC(=O)CSc3ccncc3)[C@H]2SC1`: the Potency entry in experiment [1], in experiment [2], in [3], in [4], in [5] and in experiment [7] was “inactive” in each case. Moreover, the Potency result in [9], in experiment [10], in experiment [11], in experiment [12], in [14] and in experiment [15] was “inactive” in each case. Moreover, the Potency entry in [18] is “inactive”. Moreover, the molecule was called inactive in [16] and in experiment [19].

For the molecule `CC1=C2[C@@H]([C@H](C)CC[C@H]2/C=C(\C)C(=O)O)[C@H](O)C1`, the Potency result in experiment [1], in experiment [2], in [3], in experiment [4], in [5] and in [7] was “inactive” in each case. Further, the Potency entry in [8], in [9], in [10], in experiment [11], in experiment [12] and in experiment [14] was “inactive” throughout. Besides, the Potency entry in [15], in [17] and in experiment [18] was “inactive” in each case. In addition, the call in [16] was inactive.

In the case of `CC(C)C(O)C(C)(C)CO` (stereo unspecified), the Potency entry in experiment [1], in experiment [20], in experiment [7], in [9], in experiment [11] and in experiment [14] was “inactive” throughout. Moreover, in experiment [18], the Potency result was “inactive”. In addition, the molecule was called inactive in experiment [16] and in [19].

In the case of `CC(=O)OCCC1CCCCC1`, the Potency result in [1], in experiment [2], in [3], in experiment [4], in experiment [5] and in experiment [7] was “inactive” each time. In addition, the Potency entry in experiment [8], in experiment [11], in experiment [12], in experiment [13], in experiment [14] and in experiment [15] was “inactive” throughout. Moreover, in experiment [18], the Potency entry was “inactive”. For the same molecule, the outcome in experiment [16] and in [19] was inactive.

(Values after PubChem BioAssay (Tox21).)
